Measurements published in PubChem BioAssay (NCI).
Several values for one entry are separate records, joined by “and”; a condition that tells them apart may be missing. Equal values may be shown once. Compounds without any hit were thinned out: in the full panel of roughly 79,000, 15% have a hit. Activity calls are given as the source filed them. No stated cut-off is given here; in the data, active means growth inhibition above about 70%; inactive means the rest.

Columns and labels:
[1] = NCI Yeast Anticancer Drug Screen. Data for the rad50 strain (AID 155);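 further: 0% = growth of vehicle-only cultures of the same strain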; settings: S. cerevisiae rad50 strain growth inhibition, active compounds read high; at 50.0 µM unless noted
How it was run: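 Cells are treated with compound, grown, and their growth is then scored against vehicle-only cultures of the same repair-deficient yeast strain.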

[2] = NCI Yeast Anticancer Drug Screen. Data for the mec2-1 strain (AID 157); settings: S. cerevisiae mec2-1 strain, active compounds read high; at 50.0 µM unless noted
How it was run: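 Yeast mec2-1 mutant treated with compound. Readout: growth inhibition vs vehicle controls.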

[3] = NCI Yeast Anticancer Drug Screen. Data for the sgs1 mgt1 strain (AID 161);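 further: 0% = growth of cultures given vehicle only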; settings: S. cerevisiae sgs1 mgt1 strain, active compounds read high; at 50.0 µM unless noted
How it was run: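 Test agents were incubated with a DNA-repair-mutant yeast strain. Growth was then read and compared against vehicle-treated controls.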

[4] = NCI Yeast Anticancer Drug Screen. Data for the cln2 rad14 strain (AID 165);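 further: 0% = growth equal to vehicle treated cultures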; settings: S. cerevisiae cln2 rad14 strain, active compounds read high; at 50.0 µM unless noted
How it was run: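 cln2 rad14 yeast strain; compound exposure; growth inhibition read vs vehicle controls.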

[5] = NCI Yeast Anticancer Drug Screen. Data for the bub3 strain (AID 167); settings: S. cerevisiae bub3 mutant strain, active compounds read high; at 50.0 µM unless noted
How it was run: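 Part of a panel of yeast mutants defective in DNA damage repair or cell cycle regulation. Each strain is grown with compound, and inhibition is calculated relative to solvent-treated cultures.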

[6] = NCI Yeast Anticancer Drug Screen. Data for the mlh1 rad18 strain (AID 175); settings: S. cerevisiae mlh1 rad18 strain growth inhibition, active compounds read high; at 50.0 µM unless noted
How it was run: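 Yeast w/ defined DNA-repair lesions; compound exposure; growth vs vehicle controls → % inhibition.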

Measured: growth inhibition

COc1cccc(OC)c1NC(=O)C(=O)Nn1c(NNC(=O)c2ccncc2)nc2ccccc2c1=O
inactive: [1] 28.6% | [2] 26.5% | [3] 4.65% | [4] -30.1% | [5] 35% | [6] 38.4%

CCN1CCNC(c2ccccc2)C1(C)C (centres undefined)
inactive: [1] -2.35% | [2] -5.45% | [3] -10% | [4] -15.7% | [5] -5.95% | [6] 3.4%

COC(=O)c1[nH]nc(-c2ccccc2)c1N
inactive: [1] 11% | [2] 2.95% | [3] -12.8% | [4] -51.8% | [5] 17.4% | [6] 1.9%

CCN(CC)c1ccc(/C=N/Nc2cc(C)nc3ccc(C4CCCCC4)cc23)cc1
inactive: [1] 25.8% | [2] 4.3% | [3] 21.1% | [4] 3.15% | [5] -2.35% | [6] 44.9%

Cc1ccc(C)n1-n1c(Cc2ccc(Cl)cc2)n[nH]c1=O
inactive: [1] 8.5% | [2] 3.05% | [3] 16% | [4] 8.05% | [5] -4.4% | [6] 13.1%

O=C(O)c1ccc(NCn2c(=S)sc3ccccc32)cc1
inactive: [1] 6.45% | [2] 3% | [3] 52% | [4] 26.9% | [5] 11.8% | [6] 11.1%

O=C1NC(N/N=C\C(O)C(O)C(O)CO)=N/C1=C/c1ccc(Cl)cc1 (centres undefined)
inactive: [1] 43.2% and 45.5% | [2] 37% and 43% | [3] 44.8% and 35.1% | [4] 36.8% and 26.8% | [5] 38.1% and 43% | [6] 14.8% and 38.6%

Cc1cc(C(=O)c2ccccc2)on1
inactive: [1] 4.05% | [2] -22.6% | [3] -11.9% | [4] -36.1% | [5] 7.7% | [6] 4.55%

O=C1NC2OCC(O)C(O)C2O1 (centres undefined)
inactive: [1] 4.6% | [2] 10.1% | [3] -4.15% | [4] 12.4% | [5] 22.4% | [6] 6.45%

O=C1OCCOCCOCCOCCOC(=O)c2cccc1n2
inactive: [1] -10.2% | [2] 6.65% | [3] 12.6% | [4] 17.1% | [5] 5.2% | [6] 7.2%

CC1=Cc2cccc(C)c2C(=O)C1=O
active: [1] 93.6% | [2] 95.2% | [3] 94.5% | [4] 92.8% | [5] 93.8% | [6] 93.2%

CN(C)C(=O)C(c1ccccc1)C(c1ccccc1)N(C)C=O (centres undefined)
inactive: [1] -3.5% | [2] -2.2% | [3] 0.2% | [4] -3.3% | [5] -8.3% | [6] 25.1%

NC(=O)c1ccc(F)cc1
inactive: [1] -42.3% | [2] -29.6% | [3] -7.7% | [4] -16.1% | [5] -18.2% | [6] -10.5%

Clc1ccccc1/C=N\N=C\c1ccco1
inactive: [1] 8.3% | [2] -14.1% | [3] -9.05% | [4] -40.4% | [5] -11.1% | [6] 14.4%

Clc1ccc(OCC(COc2ccccc2)Oc2nc(-c3ccccc3)nc(-c3ccccc3)n2)cc1 (centres undefined)
inactive: [1] -14.2% | [2] 2.25% | [3] 3.1% | [4] -5.8% | [5] -8.6% | [6] -17.1%

CC1=NN(C(=O)CC(=O)Nc2ccc(C)cc2)C(=O)C1N=Nc1ccc(S(=O)(=O)c2ccc(N=NC3C(=O)N(C(=O)CC(=O)Nc4ccc(C)cc4)N=C3C)cc2)cc1 (centres undefined)
inactive: [1] 49.8% | [2] 36% | [3] 36.8% | [4] 21.2% | [5] -1.2% | [6] 39.6%

Cc1ccc(S(=O)(=O)N2CCCSCC2)cc1
inactive: [1] -11.6% | [2] -6.7% | [3] -17.5% | [4] -6.95% | [5] -11.6% | [6] -16.1%

C=C1CC(C2OCOC3COCOC32)OC1=O (centres undefined)
inactive: [1] -44.1% | [2] -12.9% | [3] -14.8% | [4] -22.6% | [5] 17.2% | [6] -2.1%

O=C(CC(=O)c1cc(Cl)ccc1O)c1ccc2ccccc2n1
inactive: [1] -0.35% | [2] 13.2% | [3] 18.8% | [4] -21.8% | [5] -2.85% | [6] 22.4%

COc1cc(O)c(C(=O)/C=C/c2ccccc2)c(OC)c1
inactive: [1] 1.05% | [2] -12.1% | [3] 27.1% | [4] 15.6% | [5] 15.1% | [6] -21.4%

COc1cc2c(cc1OC)C1C(C)c3ccc(OC)c(OC)c3CN1CC2 (centres undefined)
inactive: [1] 0.65% | [2] -43% | [3] -3.25% | [4] -0.95% | [5] -29.6% | [6] -8.6%

COc1ccc(/C(C)=C\C(=O)O)cc1
inactive: [1] -1.95% | [2] -3.2% | [3] -9.55% | [4] -43.2% | [5] -40% | [6] 7.15%

CC(C)(C)c1cc(-n2nc3ccccc3[n+]2[O-])c(O)c(C(C)(C)C)c1
inactive: [1] 4.35% | [2] 12.8% | [3] 20.1% | [4] 18.6% | [5] -0.6% | [6] 33.6%

CCOC(=O)C1C(=O)CC(C)(O)C(C(=O)OCC)C1c1ccc(OC)cc1 (centres undefined)
inactive: [1] -27.4% | [2] 2.55% | [3] 8.65% | [4] -5.95% | [5] -2% | [6] 21.8%

Nc1nc(CC2(O)CCCCC2)cc(-c2ccccc2)n1
inactive: [1] 49% | [2] 29.6% | [3] 21.1% | [4] 55.2% | [5] 45.5% | [6] 44.8%

CCOC(=O)C1=C(c2ccccc2)OC(N)=C(C#N)C1c1ccccc1Cl (centres undefined)
inactive: [1] 28.4% | [2] 18.7% | [3] 24.6% | [4] -21.4% | [5] 39.9% | [6] 51.5%

CC1OC(O)C(O)C(O)C1O (centres undefined)
inactive: [1] -19.3% and 13.9% | [2] -11.7% and 6.25% | [3] -43.6% and 31% | [4] -65.2% and 34.1% | [5] -39.3% and 27.2% | [6] -28.6% and 25.6%

Nc1ccc(S(=O)(=O)CCS(=O)(=O)c2ccc(N)cc2)cc1
inactive: [1] 5.65% | [2] -4.5% | [3] 0.55% | [4] -25.1% | [5] 4.45% | [6] 0.8%

O=C(Nc1ccccc1)Nc1ccc2c(c1)oc1ccccc12
inactive: [1] 8.85% | [2] 6.7% | [3] 9.6% | [4] 28% | [5] 10.9% | [6] 25.6%

COc1nc2nccnc2c(=O)n1C
inactive: [1] -18.2% | [2] -4.65% | [3] -16.5% | [4] 14.4% | [5] -7.55% | [6] -3.3%

COc1ccccc1NC(=O)c1ccccc1
inactive: [1] 23.2% | [2] 11.3% | [3] 4.95% | [4] -9.25% | [5] 2.75% | [6] 16.1%

Cn1c(Nc2ccccc2)c(C=Nc2ccccc2)c(=O)n(C)c1=O
inactive: [1] -2.15% | [2] 3.45% | [3] -7.85% | [4] 7.55% | [5] -22.6% | [6] -0.9%

C=CCc1cc(OC)c2c(c1)C(O)CC(c1ccc(OC)c(OC)c1)O2 (centres undefined)
inactive: [1] 16.5% | [2] 1.25% | [3] 18.6% | [4] -14.3% | [5] 22.6% | [6] -4%

S=C(c1ccco1)N1CCOCC1
inactive: [1] 14.8% | [2] 12% | [3] 25.1% | [4] 12.7% | [5] 16.2% | [6] 10.8%

CCOC(=O)c1c(C)[nH]c(C=O)c1C
inactive: [1] 5.65% | [2] 9.3% | [3] 0.25% | [4] 16.7% | [5] -0.25% | [6] 4.4%

O=C(O)c1cc([N+](=O)[O-])c(O)c2ccccc12
inactive: [1] 9.15% | [2] 2.8% | [3] 6.1% | [4] -22.1% | [5] -16.1% | [6] 21.8%

Cc1ccc(NC(=O)Oc2ccc(C(C)(C)C)cc2)cc1NC(=O)Oc1ccc(C(C)(C)C)cc1
inactive: [1] -14.4% | [2] -29.4% | [3] -6.35% | [4] -4.75% | [5] 10.7% | [6] -18.6%

CCCC(=O)OC1CC(n2cc(F)c(=O)[nH]c2=O)OC1CO (centres undefined)
inactive: [1] 8.6% | [2] 0.45% | [3] 11.6% | [4] 2.55% | [5] 7.85% | [6] -28.6%

O=[N+]([O-])c1cnccc1/C=C\c1ccccc1
inactive: [1] 4.5% | [2] 3.15% | [3] -2.1% | [4] -35.9% | [5] -5.7% | [6] 12%
